Test results: PubChem BioAssay
Activity calls are given as the source filed them. Unless noted, how the calls were made is not given here.

How the values were obtained:
[1] = HepG2 liver cancer cell viability effects, profiling panel, resazurin fluorescence, 24 h, PK04 Diversity Set (AID 1172); conditions: higher = more signal; further: test concentration not given here
[2] = basal S. cerevisiae growth modulation, no modifier, primary screen, OD600, strain BY4716, 24 h, basal condition (AID 1173); conditions: OD600, 24 h, higher = more signal, called active from +8 up or from −8 down
[3] = MM1S myeloma cell viability, profiling panel, resazurin fluorescence, basal, 24 h, PK04 Diversity Set (AID 1174); conditions: higher = more signal, called active from +8 up or from −8 down;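 further: MM1S multiple myeloma cell line; test concentration not given here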
[4] = target: Dihydroorotate dehydrogenase (quinone), mitochondrial (Plasmodium falciparum (isolate 3D7)) (UniProt Q08210); assay: PfDHODH enzyme inhibitors, primary screen, biochemical, C-terminal His tag, absorbance 600 nm (AID 1175); conditions: DCIP absorbance 600 nm, higher = more signal, called active from +8 up or from −8 down;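 further: recombinant parasite enzyme with a five histidine tag at its C terminus; test concentration not given here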
[5] = P. aeruginosa biofilm formation inhibitors, primary screen, strain PAO1, LB-PBS medium, absorbance 600 nm (AID 1176); further: test concentration not given here; conditions: P. aeruginosa PAO1 growth/biofilm, A600, 12 h; higher = more signal
[6] = S. cerevisiae RM11-1a growth modifiers, primary screen, strain RM11-1a, OD600, basal, 24 h (AID 1177); conditions: OD600, 24 h, higher = more signal, called active from +8 up or from −8 down;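 further: cultures grown under basal conditions with no added stressor; test concentration not given here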
[7] = E. coli acrAB mutant growth effects, primary screen, E. coli filamentation inducers, strain DRC39, OD650, 24 h (AID 1178); conditions: higher = more signal, called active from +8 up or from −8 down;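 further: growth measured as culture turbidity by optical density at 650 nm; test concentration not given here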
[8] = E. coli acrAB mutant growth effects, primary screen, E. coli filamentation inducers, strain DRC39, OD650, 48 h (AID 1179);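 further: screen aims at cell division blockers that make cells filament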; conditions: E. coli DRC39 delta-acrAB growth, higher = more signal, called active from +8 up or from −8 down
[9] = RPMI8226 myeloma cell viability, profiling panel, resazurin fluorescence, basal, 24 h, PK04 Diversity Set (AID 1180); conditions: higher = more signal;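 further: RPMI8826 multiple myeloma cell line at 5000 cells per well; test concentration not given here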
[10] = target: E3 ubiquitin-protein ligase XIAP (Homo sapiens) (UniProt P98170); assay: XIAP binders, primary screen, biophysical, small-molecule microarray, fluorescence 635 nm (AID 1181); conditions: small-molecule microarray binding, higher = more signal;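 further: score merges 667 nm emission and signal to noise over triplicate slides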
E3 ubiquitin-protein ligase XIAP (Homo sapiens), sequence (P98170 whole entry, looked up): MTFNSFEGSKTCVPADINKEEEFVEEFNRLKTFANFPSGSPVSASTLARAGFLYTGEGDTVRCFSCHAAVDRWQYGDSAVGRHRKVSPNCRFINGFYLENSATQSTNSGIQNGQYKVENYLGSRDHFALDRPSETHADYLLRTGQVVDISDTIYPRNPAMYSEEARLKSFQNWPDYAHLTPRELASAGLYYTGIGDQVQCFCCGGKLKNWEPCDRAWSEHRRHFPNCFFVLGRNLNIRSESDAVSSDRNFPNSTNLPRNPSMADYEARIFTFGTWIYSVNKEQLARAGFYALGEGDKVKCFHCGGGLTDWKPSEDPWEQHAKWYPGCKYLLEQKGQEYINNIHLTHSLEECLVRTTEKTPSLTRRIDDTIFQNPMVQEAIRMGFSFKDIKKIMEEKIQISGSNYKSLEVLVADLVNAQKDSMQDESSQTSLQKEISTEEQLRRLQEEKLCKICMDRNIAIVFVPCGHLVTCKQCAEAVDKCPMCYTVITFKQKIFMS

Dihydroorotate dehydrogenase (quinone), mitochondrial (Plasmodium falciparum (isolate 3D7)), sequence (Q08210 whole entry, looked up): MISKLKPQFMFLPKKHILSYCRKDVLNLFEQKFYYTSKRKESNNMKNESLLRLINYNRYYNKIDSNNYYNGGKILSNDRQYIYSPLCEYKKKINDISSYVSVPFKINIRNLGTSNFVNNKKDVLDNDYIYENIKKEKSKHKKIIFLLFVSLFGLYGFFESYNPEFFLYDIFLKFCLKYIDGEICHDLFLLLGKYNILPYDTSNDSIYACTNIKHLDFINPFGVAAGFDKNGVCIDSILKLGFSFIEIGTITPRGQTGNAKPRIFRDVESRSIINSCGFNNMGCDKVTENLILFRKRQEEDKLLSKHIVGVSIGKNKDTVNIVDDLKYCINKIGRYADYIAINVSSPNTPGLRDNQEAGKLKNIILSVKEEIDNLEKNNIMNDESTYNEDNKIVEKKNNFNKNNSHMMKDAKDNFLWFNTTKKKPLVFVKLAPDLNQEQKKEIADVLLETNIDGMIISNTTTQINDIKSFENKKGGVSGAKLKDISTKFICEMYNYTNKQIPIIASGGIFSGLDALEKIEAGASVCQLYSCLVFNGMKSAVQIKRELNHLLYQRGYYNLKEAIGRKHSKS

SMILES | z-score [1] | z-score [2] | z-score [3] | composite z-score [4] | z-score [5] | z-score [6] | z-score [7] | z-score [8] | z-score [9] | composite z-score [10]
CCc1cc2c(nc1CC)CCN(CCC(C)=NOC(C)CN1CCCc3nc(C)c(C)cc31)C2 (stereo not given) | -0.644 | -0.822 (inactive) | -0.845 (inactive) | 0.244 (inactive) | 0.429 (inactive) | -0.173 (inactive) | 0.278 (inactive) | -1.71 (inactive) | -0.615 | 1.13
CO[C@H]1O[C@H](CO)[C@@H](OC(=O)Nc2ccc(C#N)cc2)[C@H](OC(=O)c2cc3ccccc3[nH]2)[C@H]1OC(=O)c1cc2ccccc2[nH]1 | -0.115 | -1.05 (inactive) | -1.76 (inactive) | -1.68 (inactive) | 1.63 (inactive) | -1.67 (inactive) | 2.96 (inactive) | 2.93 (inactive) | -1.7 | -0.0448
CN1C(=O)C2C(C1=O)C1C=C(CCCO)C2C(c2ccc(CN3CCCC3)cc2)N1C (stereo not given) | -1.03 | 1.04 (inactive) | -1.78 (inactive) | -3.89 (inactive) | -1.02 (inactive) | 0.626 (inactive) | -0.815 (inactive) | -0.296 (inactive) | -0.802 | 0.182
C[C@@H](c1ccccc1)N1C(=O)[C@H]2[C@H]3[C@H](O)[C@H](O)CC(=NNC(=O)OCc4ccccc4)[C@H]3CC[C@H]2C1=O | 0.2 | 0.976 (inactive) | -0.139 (inactive) | 0.749 (inactive) | 0.413 (inactive) | 0.993 (inactive) | -0.327 (inactive) | -0.462 (inactive) | 0.368 | -0.163
CC(C)=NOCc1cccc(-c2cc(-c3ccccc3)no2)c1 | -0.714 | 0.671 (inactive) | -0.862 (inactive) | -0.502 (inactive) | 0.475 (inactive) | -0.39 (inactive) | 1.19 (inactive) | -1.41 (inactive) | -0.975 | -0.288
CO[C@@H]1COC(=O)[C@H](C)NC(=O)[C@@H](C)COC(=O)CCC[C@H]1C | 0.868 | 0.0728 (inactive) | -0.516 (inactive) | -0.926 (inactive) | -0.892 (inactive) | 0.0233 (inactive) | 0.277 (inactive) | -0.297 (inactive) | -0.0734 | -0.153
O=C1[C@H]2[C@H]3[C@H](O)[C@H](O)CC(=NOCc4ccccc4)[C@@H]3CC[C@H]2C(=O)N1C1CCCCC1 | -0.116 | -3.16 (inactive) | -0.321 (inactive) | 0.35 (inactive) | 1.29 (inactive) | 0.594 (inactive) | -0.315 (inactive) | -0.881 (inactive) | -0.456 | -0.144
CCOC(=O)CCN1C(=O)[C@H]2[C@H]3[C@H](O)[C@H](O)CC(=NOC[C@@H](O)COCc4ccco4)[C@H]3CC[C@H]2C1=O | -0.749 | -11.7 (active) | -0.0452 (inactive) | -2.45 (inactive) | 0.0122 (inactive) | -0.788 (inactive) | 0.558 (inactive) | -0.899 (inactive) | -0.424 | 0.123
CC(CCN1CCCCc2nc(C)c(C)cc21)=NOC(C)CN1CCCc2nc(C)c(C)cc21 (stereo not given) | -0.0636 | -0.0975 (inactive) | -0.542 (inactive) | 0.333 (inactive) | 1.03 (inactive) | 0.325 (inactive) | 0.529 (inactive) | -0.936 (inactive) | -0.0794 | 1.56
CCOC(=O)CCN1C(=O)[C@H]2[C@H]3[C@H](O)[C@H](O)CC(=NOC[C@@H](O)COCc4ccco4)[C@@H]3CC[C@H]2C1=O | -0.454 | 0.846 (inactive) | -1.27 (inactive) | 0.318 (inactive) | -0.0121 (inactive) | 0.176 (inactive) | -0.153 (inactive) | 0.324 (inactive) | -0.8 | -0.124
O=C1O[C@@H](c2ccccc2)[C@@H](c2ccccc2)N2[C@@H](c3ccc(OCCO)cc3)[C@]3(C(=O)Nc4ccc(C#CCCO)cc43)[C@@H](C(=O)N3CCCCCCC3)[C@H]12 | 0.0125 | -0.355 (inactive) | 0.605 (inactive) | 0.221 (inactive) | 1.72 (inactive) | 1.17 (inactive) | -0.515 (inactive) | 0.543 (inactive) | 1.55 | 0.733
O=C1C2=CC[C@H]3C(=O)N(Cc4ccc5c(c4)OCO5)C(=O)[C@H]3[C@H]2[C@H](O)[C@@H]2O[C@H]12 | -0.522 | -0.105 (inactive) | -0.677 (inactive) | -0.907 (inactive) | 0.0578 (inactive) | -0.491 (inactive) | 0.166 (inactive) | 0.0632 (inactive) | -1.49 | -0.381
O=C1[C@H]2[C@H]3[C@H](O)[C@H](O)CC(=NO[C@@H]4O[C@H](CO)[C@@H](O)[C@H](O)[C@H]4O)[C@H]3CC[C@H]2C(=O)N1Cc1ccc2c(c1)OCO2 | 0.777 | -0.159 (inactive) | 0.466 (inactive) | 0.461 (inactive) | -0.249 (inactive) | 0.929 (inactive) | 0.76 (inactive) | 0.385 (inactive) | 0.367 | -0.4
CCOC(=O)[C@H](Cc1ccccc1)NC(=O)CCC1CC(OC(=O)NCc2ccc3c(c2)OCO3)CC2(CCCC(COC(=O)NCc3cccc(C(F)(F)F)c3)O2)O1 (stereo not given in full) | -0.302 | -1.17 (inactive) | 1.12 (inactive) | -2.76 (inactive) | -0.813 (inactive) | 0.234 (inactive) | -1.21 (inactive) | -0.793 (inactive) | 0.352 | 0.309
CC(C)[C@H](NC(=O)OC(C)(C)C)[C@@H](O)CC(=O)OC(C)(C)C | -0.811 | -0.448 (inactive) | 0.351 (inactive) | 0.0945 (inactive) | -0.506 (inactive) | 0.259 (inactive) | -1.69 (inactive) | -0.998 (inactive) | 0.496 | -0.102
COC(=O)C1=CCC(c2cccc(Cl)c2)O1 (stereo not given) | -0.0749 | -3.58 (inactive) | -0.232 (inactive) | -0.861 (inactive) | 0.216 (inactive) | -0.695 (inactive) | -0.0684 (inactive) | -0.0113 (inactive) | -0.646 | -0.0962
CCOC(=O)[C@H](Cc1ccccc1)NC(=O)CCC1CC(OC(=O)NCc2ccc3c(c2)OCO3)CC2(CCCC(COC(=O)NCC(c3ccccc3)c3ccccc3)O2)O1 (stereo not given in full) | 0.56 | -1.14 (inactive) | 0.328 (inactive) | -0.219 (inactive) | 0.405 (inactive) | 0.445 (inactive) | 0.816 (inactive) | 0.381 (inactive) | 0.909 | -0.0351
CC(C)[Si]1(C(C)C)O[C@@H](c2ccccc2)c2cc(C3CC3)nc(-c3ccccc3)c21 | 0.972 | 0.0055 (inactive) | 0.656 (inactive) | 0.45 (inactive) | 0.632 (inactive) | -0.403 (inactive) | -0.281 (inactive) | -0.785 (inactive) | 0.21 | 0.0785
CC(=O)C[C@H](O)[C@@H](NC(=O)OC(C)(C)C)C(C)C | -0.519 | -1.33 (inactive) | 0.481 (inactive) | -3.13 (inactive) | 0.0494 (inactive) | -0.407 (inactive) | -1.86 (inactive) | -1.1 (inactive) | -0.228 | -0.195
C=C(COC)/C(=C/C[C@H](OC(=O)c1ccncc1)c1ccc(CO)o1)c1cc(C(=O)OC)ccc1OC | -0.0086 | -0.154 (inactive) | -0.486 (inactive) | -1.02 (inactive) | 1.11 (inactive) | -0.328 (inactive) | -0.268 (inactive) | 0.0389 (inactive) | 0.343 | -0.168
O=C(CS)NCCCCCNC(=O)[C@@H]1C[C@@H]2C(=O)N[C@@H](Cc3ccccc3)C(=O)N2[C@@H]1c1ccc(O)cc1 | -0.204 | -0.391 (inactive) | 0.0755 (inactive) | 0.0126 (inactive) | -0.0338 (inactive) | 0.349 (inactive) | 0.411 (inactive) | 0.904 (inactive) | 0.252 | -0.0282
CO[C@@H]1COC(=O)CC=C[C@@H](C)[C@@H]2C=C[C@@H](O)[C@@H](COC(=O)CC=C[C@H]1C)O2 | 0.234 | -1.29 (inactive) | 0.604 (inactive) | -1.34 (inactive) | 0.683 (inactive) | -2.03 (inactive) | -0.0072 (inactive) | -0.392 (inactive) | -0.501 | 0.0304
